{"source": "PubChem BioAssay AID372", "about": "(MTDP, 2006)", "note": "Screen size: about 100,000 compounds; about 770 (0.77%) were called active. Rule as the data show it: active = inhibition above about 50%; inactive = the rest. This excerpt belongs to a sample that is enriched for actives.", "data": [{"molecular_target": "Gag-Pol polyprotein (Human immunodeficiency virus type 1 group M subtype B (isolate HXB2)) (UniProt P04585)", "experiment": "RNase H inhibition, HIV 1 Gag Pol polyprotein, FRET biochemical assay, screening (AID 372)", "conditions": "HIV-1 RT RNase H, FRET RNA/DNA substrate fluorescence; at 10 µM; hits give high values", "values": [{"smiles": "COc1ccccc1/C=C1\\SC(NC(C)=O)=NC1=O", "inhibition": "17% (inactive)"}, {"smiles": "COc1ccc2c(c1)c(/C=C/c1nc3ccccc3c(=O)n1-c1ccccc1[N+](=O)[O-])c(C)n2C", "inhibition": "1% (inactive)"}, {"smiles": "O=C(COc1ccc(Cl)cc1)Oc1ccc2c(c1)oc(=O)c1ccccc12", "inhibition": "54% (active)"}, {"smiles": "O=C1C2C3C=CC(CC3)C2C(=O)N1/N=C/c1ccccc1I", "note": "(stereo unspecified)", "inhibition": "59% (active)"}, {"smiles": "CN1C(=O)C(=Cc2ccc(I)o2)C(=O)N(C)C1=S", "inhibition": "21% (inactive)"}, {"smiles": "COc1ccc(/C=C/C(=O)Nc2ccc(I)cc2)cc1OC", "inhibition": "16% (inactive)"}, {"smiles": "CCOC(=O)c1c(C)[nH]c(/C=C(/C#N)C(N)=NCc2ccccc2)c1O", "inhibition": "11% (inactive)"}, {"smiles": "Cc1ccc(C(=O)Oc2ccc(Cl)cc2C)cc1", "inhibition": "2% (inactive)"}, {"smiles": "COc1cccc(OCCn2cc(C=C3C(=O)NC(=O)NC3=O)c3ccccc32)c1", "inhibition": "12% (inactive)"}, {"smiles": "Cc1ccc2cc(C3=C/C(=C/c4cccc(Br)c4)C(=O)O3)ccc2c1", "inhibition": "4% (inactive)"}, {"smiles": "Cc1ccc(-c2cc(=O)c3cc(Cl)ccc3o2)cc1", "inhibition": "5% (inactive)"}, {"smiles": "CC(C)(C)c1ccc(C(=O)NC2CCCC2)cc1", "inhibition": "2% (inactive)"}, {"smiles": "CC1=C(C(=O)OCC(C)C)C(c2cccc(O)c2)C2=C(CC(c3ccc(Cl)cc3)CC2=O)N1", "note": "(stereo unspecified)", "inhibition": "21% (inactive)"}, {"smiles": "COc1ccc(NC(=O)c2ccc(-c3ccccc3)cc2)cc1", "inhibition": "8% (inactive)"}, {"smiles": "Cc1cc(C)cc(N2C(=O)NC(=O)/C(=C\\c3c(C)n(C)c4ccccc34)C2=O)c1", "inhibition": "12% (inactive)"}, {"smiles": "COC(=O)/C=C1\\SC(=Nc2ccccc2)NC1=O", "inhibition": "6% (inactive)"}, {"smiles": "Cc1ccc(-n2c(C)cc(/C=C(/C#N)C(=O)Nc3ccc(Cl)cc3)c2C)cc1C", "inhibition": "8% (inactive)"}, {"smiles": "CCOc1ccc(/C=N/N2CCN(Cc3cccc4ccccc34)CC2)cc1OC", "inhibition": "13% (inactive)"}, {"smiles": "COc1cc(/C=c2\\sc3nc4c(C)c(C)ccc4n3c2=O)cc(Cl)c1O", "inhibition": "31% (inactive)"}, {"smiles": "N#C/C(=C\\c1ccccc1[N+](=O)[O-])c1nc(-c2cc3cc([N+](=O)[O-])ccc3oc2=O)cs1", "inhibition": "52% (active)"}, {"smiles": "COc1ccc2c(c1)N(C(=O)c1ccc(C(C)(C)C)cc1)C(C)(C)c1ssc(=S)c1-2", "inhibition": "15% (inactive)"}, {"smiles": "Clc1ccc(OCCOCCOc2cccc3cccnc23)c2ccccc12", "inhibition": "45% (inactive)"}, {"smiles": "O=C(Nc1nccs1)c1ccc(N2C(=O)c3ccc([N+](=O)[O-])cc3C2=O)cc1", "inhibition": "31% (inactive)"}, {"smiles": "CC1=NN(c2ccc(S(N)(=O)=O)cc2)C(=O)/C1=C\\c1ccc(-c2ccc(C)c(Cl)c2)o1", "inhibition": "53% (active)"}, {"smiles": "CCCOc1ccc(C(=O)NCc2ccccc2)cc1", "inhibition": "6% (inactive)"}, {"smiles": "O=C(c1ccccc1)c1ccc(NC(=O)c2sc3ccccc3c2Cl)cc1", "inhibition": "18% (inactive)"}, {"smiles": "Cc1c(CCNC(=O)c2ccccc2)c2ccccc2n1Cc1ccccc1", "inhibition": "57% (active)"}, {"smiles": "O=C(CSc1nc2sc3c(c2c(=O)n1-c1ccc(Cl)cc1)CCCC3)c1ccccc1", "inhibition": "13% (inactive)"}, {"smiles": "Cc1ccc2oc(-c3ccc(C)c(NC(=O)Cc4ccccc4)c3)nc2c1", "inhibition": "18% (inactive)"}, {"smiles": "O=C(NCCOc1cccc2ccccc12)Nc1cc(F)c(F)cc1Cl", "inhibition": "0% (inactive)"}, {"smiles": "Cc1ccnc(NC(=O)c2cc(-c3ccc(C)c(C)c3)nc3ccccc23)c1", "inhibition": "4% (inactive)"}, {"smiles": "O=C(Nc1ccc2oc(-c3ccccc3)nc2c1)c1ccc2ccccc2c1", "inhibition": "19% (inactive)"}, {"smiles": "Cc1cccc(-n2c(C)cc(/C=N/NC(N)=S)c2C)c1", "inhibition": "56% (active)"}, {"smiles": "CCCCn1c(/N=C/c2nc3ccccc3n2C)nc2ccccc21", "inhibition": "5% (inactive)"}, {"smiles": "O=S(=O)(c1cc(Cl)ccc1Cl)n1ccnc1", "inhibition": "0% (inactive)"}, {"smiles": "O=C(Nc1cccc2ccccc12)/C(=C/c1ccccc1)c1ccccc1", "inhibition": "28% (inactive)"}, {"smiles": "N=C1S/C(=C\\c2cc3c(cc2[N+](=O)[O-])OCO3)C(=O)N1c1ccc(F)cc1", "inhibition": "55% (active)"}, {"smiles": "COc1ccc(NC(=O)c2c(NC(=O)c3ccco3)sc3c2CCC3)cc1", "inhibition": "15% (inactive)"}, {"smiles": "O=[N+]([O-])c1ccc(N/N=C/c2cc(Br)c(O)c(Br)c2)cc1", "inhibition": "24% (inactive)"}, {"smiles": "O=C(NC(=S)Nc1cc([N+](=O)[O-])ccc1Cl)c1ccccc1Br", "inhibition": "18% (inactive)"}, {"smiles": "O=C(Nc1ccc(-c2nc3ccccc3o2)c(O)c1)c1ccc(-c2cccc(Cl)c2)o1", "inhibition": "10% (inactive)"}, {"smiles": "Cc1c(Cl)c(=O)oc2cc(OCc3ccc(Cl)cc3)ccc12", "inhibition": "3% (inactive)"}, {"smiles": "NC(=O)N=Nc1c(O)[nH]c2ccc(I)cc12", "inhibition": "5% (inactive)"}, {"smiles": "O=[N+]([O-])c1ccc2nc3c([nH]c4ccccc43)c(Cl)c2c1", "inhibition": "58% (active)"}, {"smiles": "Cc1ccc(-n2nc3ccc(NC(=O)c4cccc([N+](=O)[O-])c4)cc3n2)cc1Cl", "inhibition": "43% (inactive)"}, {"smiles": "COc1ccc(-c2cc(C(=O)NCc3ccco3)c3ccccc3n2)cc1", "inhibition": "14% (inactive)"}, {"smiles": "O=c1[nH]c(-c2ccncc2)nc2ccccc12", "inhibition": "68% (active)"}, {"smiles": "COCCCNC(=O)CN(c1ccc(OC)cc1OC)S(C)(=O)=O", "inhibition": "9% (inactive)"}, {"smiles": "Cc1cccc(NC(=O)c2cc(Cl)ccc2Cl)n1", "inhibition": "54% (active)"}, {"smiles": "COc1ccc(-c2cccc(=O)o2)cc1", "inhibition": "0% (inactive)"}, {"smiles": "Cc1ccc(C2=CC(=O)N(c3cccc(C(F)(F)F)c3)C2=O)cc1", "inhibition": "10% (inactive)"}, {"smiles": "O=C(Nc1ccc(-c2ccc(Cl)cc2)cc1)C1CC1", "inhibition": "6% (inactive)"}, {"smiles": "O=C(NC(=S)Nc1ccc2oc(-c3cc(Cl)ccc3Cl)nc2c1)c1cccc(F)c1", "inhibition": "18% (inactive)"}, {"smiles": "Oc1ccc(N=Cc2ccc(O)c(O)c2)cc1", "inhibition": "70% (active)"}, {"smiles": "COc1ccc2oc(=O)c(-c3csc(Nc4ccc(C(C)=O)cc4)n3)cc2c1", "inhibition": "1% (inactive)"}, {"smiles": "COc1ccc2ccccc2c1/C=N/NC(=O)c1ccc(-c2ccccc2)cc1", "inhibition": "13% (inactive)"}]}]}
